{"source": "the supplement of paper PMC4166925", "note": "± gives the standard deviation of the averaged measurements. Whole data set: some 33,000 sequences, median “E-score (dimensionless, -0.5 to 0.5)” near -0.049, cut for the highest 2% near 0.37. What follows is part of a selection rich in the highest values, with near analogues and random picks from the rest."}
{"system": "T1, PmTbr T-box DNA-binding domain (GST fusion)", "T1 sequence": "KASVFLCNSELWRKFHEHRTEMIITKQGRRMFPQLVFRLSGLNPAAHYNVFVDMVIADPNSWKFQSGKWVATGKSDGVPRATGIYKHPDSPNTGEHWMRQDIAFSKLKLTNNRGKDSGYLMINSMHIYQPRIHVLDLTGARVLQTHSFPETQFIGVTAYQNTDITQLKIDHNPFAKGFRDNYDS", "test": "PBM E-score of 8-mer (E-score (dimensionless, -0.5 to 0.5)); Tbr is Tbrain of the sea star Patiria miniata (Pm) or the sea urchin Strongylocentrotus purpuratus (Sp); higher = stronger binding preference", "conditions": "the construct has about 5 more residues each side", "outline": "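Primer extension turned Universal Agilent oligonucleotide arrays double-stranded. They were incubated with 200 nM protein in PBS (pH 7.5); the protein was a GST-fused Tbr T-box DNA-binding domain expressed in BL21 E. coli at 20 °C and purified on glutathione. Every ungapped 8-mer was scored from the scanned, quantified probe intensities, and the Universal PBM Analysis Suite gave each an enrichment E-score averaged over duplicate arrays.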"}
{"sequence": "CTCAAGAG", "PBM E-score of 8-mer": "0.00045 ± 0.0019"}
{"sequence": "CACGTGTC", "PBM E-score of 8-mer": "0.385 ± 0.0079"}
{"sequence": "ATAGCTAG", "PBM E-score of 8-mer": "-0.0742 ± 0.12"}
{"sequence": "GGTGGCAC", "PBM E-score of 8-mer": "0.38829 ± 0.00023"}
{"sequence": "ACTCAGAC", "PBM E-score of 8-mer": "0.0474 ± 0.069"}
{"sequence": "ACAGCTCA", "PBM E-score of 8-mer": "0.237 ± 0.0098"}
{"sequence": "ATGACAAC", "PBM E-score of 8-mer": "0.241 ± 0.054"}
{"sequence": "CACCTCCG", "PBM E-score of 8-mer": "0.447 ± 0.0095"}
{"sequence": "CTGTTAAC", "PBM E-score of 8-mer": "0.281 ± 0.055"}
{"sequence": "ACACCTGC", "PBM E-score of 8-mer": "0.461 ± 0.017"}
{"sequence": "ACAAGGTA", "PBM E-score of 8-mer": "-0.0243 ± 0.03"}
{"sequence": "GGTAACAC", "PBM E-score of 8-mer": "0.43 ± 0.0044"}
{"sequence": "ATGCAATA", "PBM E-score of 8-mer": "-0.341 ± 0.0082"}
{"sequence": "CAAGCATG", "PBM E-score of 8-mer": "-0.0451 ± 0.032"}
{"sequence": "CAGCTTGG", "PBM E-score of 8-mer": "0.0903 ± 0.044"}
{"sequence": "ACAGATGA", "PBM E-score of 8-mer": "0.00068 ± 0.05"}
{"sequence": "AGGTGCGC", "PBM E-score of 8-mer": "0.293 ± 0.023"}
{"sequence": "CTCGTCCC", "PBM E-score of 8-mer": "-0.303 ± 0.016"}
{"sequence": "ACTCACCA", "PBM E-score of 8-mer": "-0.0425 ± 0.12"}
{"sequence": "CCAAGGGA", "PBM E-score of 8-mer": "0.0414 ± 0.029"}
{"sequence": "GCTAACAA", "PBM E-score of 8-mer": "0.252 ± 0.013"}
{"sequence": "ACAGTGTC", "PBM E-score of 8-mer": "0.238 ± 0.0038"}
{"sequence": "AACACATC", "PBM E-score of 8-mer": "0.378 ± 0.013"}
{"sequence": "ATCGCAGG", "PBM E-score of 8-mer": "0.0806 ± 0.064"}
{"sequence": "AACACGGT", "PBM E-score of 8-mer": "0.133 ± 0.049"}
{"sequence": "CGTGTCAA", "PBM E-score of 8-mer": "0.4335 ± 0.00096"}
{"sequence": "ACCACCCT", "PBM E-score of 8-mer": "0.0583 ± 0.021"}
{"sequence": "AATGGACA", "PBM E-score of 8-mer": "0.0325 ± 0.009"}
{"sequence": "GTCACATA", "PBM E-score of 8-mer": "0.263 ± 0.0064"}
{"sequence": "AGGACACG", "PBM E-score of 8-mer": "-0.0089 ± 0.017"}
{"sequence": "CCACCCTC", "PBM E-score of 8-mer": "0.0601 ± 0.017"}
{"sequence": "GATGACAA", "PBM E-score of 8-mer": "0.202 ± 0.017"}
{"sequence": "ACGTGACA", "PBM E-score of 8-mer": "0.385 ± 0.023"}
{"sequence": "ATATTCTC", "PBM E-score of 8-mer": "-0.0331 ± 0.008"}
{"sequence": "AGTCAAAG", "PBM E-score of 8-mer": "-0.132 ± 0.081"}
{"sequence": "CTAACACC", "PBM E-score of 8-mer": "0.4751 ± 0.004"}
{"sequence": "AACCTCGA", "PBM E-score of 8-mer": "0.0311 ± 0.022"}
{"sequence": "TTAGCAAA", "PBM E-score of 8-mer": "0.173 ± 0.064"}
{"sequence": "GATGAAGA", "PBM E-score of 8-mer": "-0.134 ± 0.051"}
{"sequence": "ACACTTAG", "PBM E-score of 8-mer": "0.416 ± 0.0068"}
{"sequence": "AAGGCGAT", "PBM E-score of 8-mer": "0.0522 ± 0.036"}
{"sequence": "AATCGCAT", "PBM E-score of 8-mer": "0.0479 ± 0.038"}
{"sequence": "CACACAAA", "PBM E-score of 8-mer": "0.0927 ± 0.064"}
{"sequence": "ATCGCACG", "PBM E-score of 8-mer": "0.34 ± 0.023"}
{"sequence": "AGAAGGGC", "PBM E-score of 8-mer": "-0.11 ± 0.013"}
{"sequence": "ACACACCA", "PBM E-score of 8-mer": "0.285 ± 0.011"}
{"sequence": "TAAACCCA", "PBM E-score of 8-mer": "-0.0858 ± 0.0046"}
{"sequence": "GCTTGCCC", "PBM E-score of 8-mer": "-0.245 ± 0.0072"}
{"sequence": "AGTCCTAG", "PBM E-score of 8-mer": "-0.0285 ± 0.042"}
{"sequence": "CTATACCA", "PBM E-score of 8-mer": "-0.205 ± 0.013"}
{"sequence": "GGGCGTGA", "PBM E-score of 8-mer": "0.429 ± 0.0092"}
{"sequence": "AATCGCGC", "PBM E-score of 8-mer": "0.311 ± 0.024"}
{"sequence": "CTCGCGCA", "PBM E-score of 8-mer": "0.191 ± 0.024"}
{"sequence": "CATGTCAC", "PBM E-score of 8-mer": "0.352 ± 0.0093"}
{"sequence": "GGAGGTCA", "PBM E-score of 8-mer": "0.0158 ± 0.0067"}
{"sequence": "GTTGACAA", "PBM E-score of 8-mer": "0.3821 ± 0.0035"}
{"sequence": "CTGACCAC", "PBM E-score of 8-mer": "0.0865 ± 0.013"}
{"sequence": "AATGTGAT", "PBM E-score of 8-mer": "0.258 ± 0.039"}
{"sequence": "AACTTGTC", "PBM E-score of 8-mer": "0.34353 ± 0.00012"}
{"sequence": "ACCGACAA", "PBM E-score of 8-mer": "-0.0367 ± 0.05"}
{"sequence": "AGCACCCG", "PBM E-score of 8-mer": "0.252 ± 0.061"}
{"sequence": "AGCTATAA", "PBM E-score of 8-mer": "-0.182 ± 0.011"}
{"sequence": "TCCTGCCA", "PBM E-score of 8-mer": "0.183 ± 0.019"}
{"sequence": "AGTGACAT", "PBM E-score of 8-mer": "0.309 ± 0.017"}
{"sequence": "GACACCAC", "PBM E-score of 8-mer": "0.393 ± 0.016"}
{"sequence": "AGTAGAGA", "PBM E-score of 8-mer": "-0.165 ± 0.0094"}
{"sequence": "AAGCGTGG", "PBM E-score of 8-mer": "0.0213 ± 0.089"}
{"sequence": "ACACCTTC", "PBM E-score of 8-mer": "0.479 ± 0.00068"}
{"sequence": "CCACCTAC", "PBM E-score of 8-mer": "0.273 ± 0.049"}
{"sequence": "AACCTTTC", "PBM E-score of 8-mer": "-0.105 ± 0.047"}
{"sequence": "ATCTCTCA", "PBM E-score of 8-mer": "0.226 ± 0.023"}
{"sequence": "GGTGAGAC", "PBM E-score of 8-mer": "0.3824 ± 0.0024"}
{"sequence": "ACTGTGAT", "PBM E-score of 8-mer": "0.152 ± 0.046"}
{"sequence": "CAGTCCTC", "PBM E-score of 8-mer": "-0.118 ± 0.032"}
{"sequence": "AGACCTAT", "PBM E-score of 8-mer": "-0.2143 ± 0.00038"}
{"sequence": "ACTGTCAT", "PBM E-score of 8-mer": "0.163 ± 0.037"}
{"sequence": "CACCTGTA", "PBM E-score of 8-mer": "0.391 ± 0.009"}
{"sequence": "AATTCACA", "PBM E-score of 8-mer": "0.2798 ± 0.0014"}
{"sequence": "AAGTGGCG", "PBM E-score of 8-mer": "0.3473 ± 0.0029"}
{"sequence": "AGGAGATG", "PBM E-score of 8-mer": "-0.0689 ± 0.011"}
{"sequence": "CACCTTAC", "PBM E-score of 8-mer": "0.394 ± 0.0074"}
{"sequence": "GAACGACA", "PBM E-score of 8-mer": "0.106 ± 0.025"}
{"sequence": "ACTCACCG", "PBM E-score of 8-mer": "-0.0077 ± 0.1"}
{"sequence": "CCTACCAG", "PBM E-score of 8-mer": "0.00153 ± 0.031"}
{"sequence": "AGTGTGAT", "PBM E-score of 8-mer": "0.463 ± 0.0063"}
{"sequence": "CGCACCAG", "PBM E-score of 8-mer": "0.2978 ± 0.0014"}
{"sequence": "GCGGTGCC", "PBM E-score of 8-mer": "0.0932 ± 0.011"}
{"sequence": "CAGCACAG", "PBM E-score of 8-mer": "-0.0973 ± 0.029"}
{"sequence": "AACGCCTC", "PBM E-score of 8-mer": "0.362 ± 0.007"}
{"sequence": "GAAATAGA", "PBM E-score of 8-mer": "-0.125 ± 0.036"}
{"sequence": "AAAACGGG", "PBM E-score of 8-mer": "-0.146 ± 0.0023"}
{"sequence": "ACACGTAG", "PBM E-score of 8-mer": "0.206 ± 0.0044"}
{"sequence": "GCTGGCAC", "PBM E-score of 8-mer": "0.234 ± 0.064"}
{"sequence": "CTCACGCA", "PBM E-score of 8-mer": "0.306 ± 0.019"}
{"sequence": "CACCTAGC", "PBM E-score of 8-mer": "0.418 ± 0.0047"}
{"sequence": "ATGACACG", "PBM E-score of 8-mer": "0.312 ± 0.017"}
{"sequence": "CGTGACCA", "PBM E-score of 8-mer": "0.259 ± 0.018"}
{"sequence": "CCGCCCGA", "PBM E-score of 8-mer": "0.0216 ± 0.052"}
{"sequence": "ACCCCGCC", "PBM E-score of 8-mer": "0.119 ± 0.051"}
{"sequence": "ACCTCCGA", "PBM E-score of 8-mer": "0.253 ± 0.033"}
{"sequence": "AAGGTGAC", "PBM E-score of 8-mer": "0.426 ± 0.011"}
{"sequence": "GGTAAGTA", "PBM E-score of 8-mer": "-0.0321 ± 0.051"}
{"sequence": "GGACACCA", "PBM E-score of 8-mer": "0.0777 ± 0.029"}
{"sequence": "AACACCCC", "PBM E-score of 8-mer": "0.433 ± 0.0072"}
{"sequence": "CACACGTG", "PBM E-score of 8-mer": "0.376 ± 0.019"}
{"sequence": "CGCGCGAC", "PBM E-score of 8-mer": "0.291 ± 0.025"}
{"sequence": "AGTTAGCA", "PBM E-score of 8-mer": "0.32 ± 0.023"}
{"sequence": "TACACCAA", "PBM E-score of 8-mer": "0.0439 ± 0.018"}
{"sequence": "CACACCGC", "PBM E-score of 8-mer": "0.334 ± 0.027"}
{"sequence": "GACACGTA", "PBM E-score of 8-mer": "0.317 ± 0.029"}
